Measurements reported in PubChem BioAssay (NCI).
Compounds without any hit were thinned out: in the full panel of roughly 79,000, 15% have a hit. Activity calls are given as the source filed them. Cut-off read from the data, not from the text of the source: active = growth inhibition above about 70%; inactive = the rest.

Assays:
[1] = NCI Yeast Anticancer Drug Screen. Data for the rad52 strain (AID 147);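 note: 0% = growth of vehicle-treated control cultures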; conditions: S. cerevisiae rad52 mutant growth inhibition, active compounds read high
Summary of the method: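 Inhibition of yeast growth, referenced to vehicle controls, was the measured output for a strain with defective DNA damage repair.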

[2] = NCI Yeast Anticancer Drug Screen. Data for the wt1 strain (AID 149);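 note: 0% = growth of vehicle-treated wt1 cultures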; conditions: S. cerevisiae wt1 strain (SPY 50644) growth inhibition, active compounds read high
Summary of the method: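 wt1 yeast, compound-treated; % growth inhibition vs vehicle control.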

[3] = NCI Yeast Anticancer Drug Screen. Data for the rad50EPP+ strain (AID 151);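 note: 0% = growth of vehicle-treated control cultures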; conditions: S. cerevisiae rad50 mutant strain, active compounds read high
Summary of the method: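 Genetically defined yeast (rad50EPP+, DNA damage repair alteration) is grown with compound, and inhibition of growth is expressed relative to vehicle-treated controls.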

[4] = NCI Yeast Anticancer Drug Screen. Data for the rad50 strain (AID 155);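 note: 0% = growth of vehicle-only cultures of the same strain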; conditions: S. cerevisiae rad50 strain growth inhibition, active compounds read high
Summary of the method: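 Genetically altered yeast (DNA repair pathway); compound treatment; growth inhibition vs vehicle ctrl.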

[5] = NCI Yeast Anticancer Drug Screen. Data for the mec2-1 strain (AID 157); conditions: S. cerevisiae mec2-1 strain, active compounds read high
Summary of the method: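 Each compound was tested on mec2-1 yeast, a strain altered in DNA damage repair or cell cycle control. Growth inhibition is reported relative to vehicle.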

[6] = NCI Yeast Anticancer Drug Screen. Data for the rad14 strain (AID 159);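 note: 0% = growth of vehicle-treated control cultures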; conditions: S. cerevisiae rad14 strain growth inhibition, active compounds read high
Summary of the method: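 Test compounds were applied to a repair-deficient yeast strain. Its growth was then compared with that of cultures given vehicle alone, and inhibition was expressed relative to those controls.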

[7] = NCI Yeast Anticancer Drug Screen. Data for the sgs1 mgt1 strain (AID 161);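 note: 0% = growth of cultures given vehicle only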; conditions: S. cerevisiae sgs1 mgt1 strain, active compounds read high
Summary of the method: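 Read-out: growth inhibition vs vehicle controls. Cells: mutant yeast strain deficient in DNA damage repair.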

[8] = NCI Yeast Anticancer Drug Screen. Data for the CLN2oe strain (AID 163);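 note: 0% = growth of vehicle-only control cultures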; conditions: S. cerevisiae CLN2oe strain, active compounds read high
Summary of the method: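 First, the altered yeast strain was treated with each compound; second, its growth was measured; finally, inhibition was derived by comparison with vehicle controls.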

[9] = NCI Yeast Anticancer Drug Screen. Data for the cln2 rad14 strain (AID 165);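 note: 0% = growth equal to vehicle treated cultures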; conditions: S. cerevisiae cln2 rad14 strain, active compounds read high
Summary of the method: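 Test compounds were added to cln2 rad14 yeast cultures; inhibition of growth was then determined by comparison with vehicle treatment.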

[10] = NCI Yeast Anticancer Drug Screen. Data for the bub3 strain (AID 167); conditions: S. cerevisiae bub3 mutant strain, active compounds read high
Summary of the method: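 Yeast carrying a defined mutation is treated with each compound, and growth is compared with that of vehicle-exposed cells to give inhibition.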

[11] = NCI Yeast Anticancer Drug Screen. Data for the wt2 strain (AID 169);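 note: 0% = growth of vehicle-treated yeast cultures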; conditions: S. cerevisiae wt2 strain growth inhibition, active compounds read high
Summary of the method: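 The panel's yeast strains carry defined changes in DNA repair or cell cycle genes. Each strain is grown with compound, and growth loss is scored relative to vehicle.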

[12] = NCI Yeast Anticancer Drug Screen. Data for the mlh1 strain (AID 171);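 note: 0% = growth of vehicle-treated control cultures of the same strain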; conditions: S. cerevisiae mlh1 strain growth inhibition, active compounds read high
Summary of the method: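 Inhibition values reflect reduced yeast growth in the presence of compound, referenced to vehicle controls, using a strain chosen for its alteration in DNA repair or cell cycle control.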

[13] = NCI Yeast Anticancer Drug Screen. Data for the sgs1 strain (AID 173);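 note: 0% = growth of vehicle-only control cultures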; conditions: S. cerevisiae sgs1 mutant, active compounds read high
Summary of the method: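 Vehicle-treated cultures served as reference for growth inhibition of a yeast strain altered in DNA damage repair or cell cycle control after compound exposure.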

[14] = NCI Yeast Anticancer Drug Screen. Data for the mlh1 rad18 strain (AID 175); conditions: S. cerevisiae mlh1 rad18 strain growth inhibition, active compounds read high
Summary of the method: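 Inhibition values reflect reduced growth of mutant yeast versus vehicle-treated controls following compound exposure; the mutations affect DNA damage repair.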

[15] = NCI Yeast Anticancer Drug Screen. Data for the rad18 strain (AID 177); conditions: S. cerevisiae rad18 mutant growth inhibition, active compounds read high
Summary of the method: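 Steps: expose repair-mutant yeast to compound; measure growth; express as inhibition relative to vehicle control.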

[16] = at 5.0 µM (retest, dose inferred, filed as 0.5)
[17] = at 50.0 µM (retest, dose inferred, filed as 5.0)

Measured: growth inhibition

CCNc1ccc2c(c1)C(=O)N(OS(C)(=O)=O)C2=O
active: [1]; at 100.0 µM 79% | [4]; at 50.0 µM 96.8% | [4]; at 100.0 µM 88% | [7]; at 50.0 µM 85.6% | [14]; at 50.0 µM 97% | [15]; at 100.0 µM 73%
inactive: [1]; at 1.2 µM 1% | [1]; at 3.7 µM 1% | [1]; at 11.0 µM 5% | [1]; at 33.0 µM 23% | [2]; at 1.2 µM 1% | [2]; at 3.7 µM 5% | [2]; at 11.0 µM 4% | [2]; at 33.0 µM 10% | [2]; at 100.0 µM 31% | [3]; at 1.2 µM 7% | [3]; at 3.7 µM 6% | [3]; at 11.0 µM 7% | [3]; at 33.0 µM 11% | [3]; at 100.0 µM 27% | [4]; at 1.2 µM 2% | [4]; at 3.7 µM 2% | [4]; [16] 4% | [4]; at 11.0 µM 8% | [4]; at 33.0 µM 18% | [4]; [17] 18% | [5]; at 1.2 µM 6% | [5]; at 3.7 µM 10% | [5]; [16] 4% | [5]; at 11.0 µM 14% | [5]; at 33.0 µM 21% | [5]; [17] 23% | [5]; at 50.0 µM 61% | [5]; at 100.0 µM 7% | [6]; at 1.2 µM 3% | [6]; at 3.7 µM 0% | [6]; at 11.0 µM 3% | [6]; at 33.0 µM 16% | [6]; at 100.0 µM 34% | [7]; [16] 3% | [7]; [17] 12% | [8]; at 1.2 µM 5% | [8]; at 3.7 µM -6% | [8]; at 11.0 µM 4% | [8]; at 33.0 µM 15% | [8]; at 100.0 µM 40% | [9]; [16] 8% | [9]; [17] 21% | [9]; at 50.0 µM 69.6% | [10]; at 1.2 µM -2% | [10]; at 3.7 µM -2% | [10]; [16] -1% | [10]; at 11.0 µM 0% | [10]; at 33.0 µM 8% | [10]; [17] 12% | [10]; at 50.0 µM 24.5% | [10]; at 100.0 µM 26% | [11]; at 1.2 µM 0% | [11]; at 3.7 µM 1% | [11]; at 11.0 µM 1% | [11]; at 33.0 µM 6% | [11]; at 100.0 µM 41% | [12]; at 1.2 µM 3% | [12]; at 3.7 µM 3% | [12]; at 11.0 µM 5% | [12]; at 33.0 µM 12% | [12]; at 100.0 µM 42% | [13]; at 1.2 µM 2% | [13]; at 3.7 µM 3% | [13]; at 11.0 µM 6% | [13]; at 33.0 µM 15% | [13]; at 100.0 µM 62% | [14]; [16] -3% | [14]; [17] 23% | [15]; at 1.2 µM 4% | [15]; at 3.7 µM 2% | [15]; at 11.0 µM 3% | [15]; at 33.0 µM 14%

Cc1onc(-c2ccccc2Cl)c1C1=N/C(=C/c2cc(Cl)cc(Cl)c2O)C(=O)O1
active: [1]; at 100.0 µM 70% | [2]; at 100.0 µM 74% | [4]; [17] 90% | [4]; at 50.0 µM 79.3% | [5]; [17] 90% | [7]; at 50.0 µM 78.6% | [9]; [16] 72% | [9]; at 50.0 µM 71.5% | [10]; at 50.0 µM 77.2% | [14]; at 50.0 µM 75.6%
inactive: [1]; at 1.2 µM -36% | [1]; at 3.7 µM -39% | [1]; at 11.0 µM -35% | [1]; at 33.0 µM -42% | [2]; at 1.2 µM -3% | [2]; at 3.7 µM -26% | [2]; at 11.0 µM -26% | [2]; at 33.0 µM -16% | [3]; at 1.2 µM -22% | [3]; at 3.7 µM -28% | [3]; at 11.0 µM 3% | [3]; at 33.0 µM -5% | [3]; at 100.0 µM -25% | [4]; at 1.2 µM -38% | [4]; at 3.7 µM -32% | [4]; [16] 33% | [4]; at 11.0 µM -35% | [4]; at 33.0 µM 2% | [4]; at 100.0 µM 69% | [5]; at 1.2 µM -32% | [5]; at 3.7 µM -35% | [5]; [16] 35% | [5]; at 11.0 µM -39% | [5]; at 33.0 µM -4% | [5]; at 50.0 µM 60% | [5]; at 100.0 µM 61% | [6]; at 1.2 µM -51% | [6]; at 3.7 µM -56% | [6]; at 11.0 µM -58% | [6]; at 33.0 µM -46% | [6]; at 100.0 µM 59% | [7]; [16] -9% | [7]; [17] 42% | [8]; at 1.2 µM -5% | [8]; at 3.7 µM -19% | [8]; at 11.0 µM -5% | [8]; at 33.0 µM 26% | [8]; at 100.0 µM 66% | [9]; [17] 60% | [10]; at 1.2 µM -55% | [10]; at 3.7 µM -40% | [10]; [16] 47% | [10]; at 11.0 µM -43% | [10]; at 33.0 µM -10% | [10]; [17] 65% | [10]; at 100.0 µM 68% | [11]; at 1.2 µM -12% | [11]; at 3.7 µM -12% | [11]; at 11.0 µM -18% | [11]; at 33.0 µM 11% | [11]; at 100.0 µM 62% | [12]; at 1.2 µM -39% | [12]; at 3.7 µM -42% | [12]; at 11.0 µM -27% | [12]; at 33.0 µM 3% | [12]; at 100.0 µM 49% | [13]; at 1.2 µM -19% | [13]; at 3.7 µM -39% | [13]; at 11.0 µM -23% | [13]; at 33.0 µM 11% | [13]; at 100.0 µM 69% | [14]; [16] 42% | [14]; [17] 46%

O=C1C=CC(=O)N1c1ccc2c(c1)OCO2
active: [1]; at 3.7 µM 94% | [1]; at 11.0 µM 100% | [1]; at 33.0 µM 100% | [1]; at 100.0 µM 100% | [2]; at 3.7 µM 96% | [2]; at 11.0 µM 100% | [2]; at 33.0 µM 100% | [2]; at 100.0 µM 100% | [3]; at 3.7 µM 80% | [3]; at 11.0 µM 99% | [3]; at 33.0 µM 99% | [3]; at 100.0 µM 99% | [4]; at 3.7 µM 86% | [4]; [16] 84% | [4]; at 11.0 µM 99% | [4]; at 33.0 µM 99% | [4]; [17] 97% | [4]; at 50.0 µM 99% | [4]; at 100.0 µM 99% | [5]; at 3.7 µM 76% | [5]; at 11.0 µM 100% | [5]; at 33.0 µM 100% | [5]; [17] 99% | [5]; at 50.0 µM 98.5%
inactive: [1]; at 1.2 µM 11% | [2]; at 1.2 µM 9% | [3]; at 1.2 µM 9% | [4]; at 1.2 µM 12% | [5]; at 1.2 µM -3% | [5]; [16] 12%
